This note sets out measurements from paper PMC12820563, “FoxP3 forms a head-to-head dimer in vivo and stabilizes its multimerization on adjacent microsatellites”.

Whole data set: some 16,000 sequences, median “rpm ratio (pull-down/input)” near 0.94, cut for the highest 2% near 1.7. What follows is part of a selection rich in the highest values, with near analogues and random picks from the rest.

For the test, the target named is T1, MBP-FoxP1dN (Mus musculus, UniProt P58462 326-579).
T1 sequence: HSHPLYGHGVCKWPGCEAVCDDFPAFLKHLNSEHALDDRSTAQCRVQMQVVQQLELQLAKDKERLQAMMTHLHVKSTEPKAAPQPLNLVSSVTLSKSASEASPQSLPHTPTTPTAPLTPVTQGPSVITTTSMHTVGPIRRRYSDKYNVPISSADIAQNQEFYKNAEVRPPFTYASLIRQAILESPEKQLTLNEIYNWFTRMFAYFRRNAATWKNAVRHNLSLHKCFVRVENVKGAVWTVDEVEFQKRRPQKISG
As to the kind of experiment: PD-seq (MBP pull-down with sequencing); 20 mM Tris-HCl pH 7.5, 100 mM NaCl, 1.5 mM MgCl2, 0.4 uM protein, 0.1 uM dsDNA library, 30 min, room temperature, amylose pull-down; high values mean tight binding. The note with it: protein: recombinant; tags: His6-MBP; chain copies: 2; dsDNA, one strand shown. In short, it runs like this:
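Binding is the reads-per-million enrichment of pull-down relative to input, pooled across replicates. For this, 0.4 µM His6-MBP-tagged mouse FoxP3 or FoxP1 fragment lacking the N-terminus, made in E. coli, was incubated with 0.1 µM Klenow-filled double-stranded degenerate DNA library for 30 min at room temperature in Tris pH 7.5 buffer with NaCl and MgCl2. Complexes bound to amylose resin were washed three times before proteinase K released the DNA for PCR barcoding and Illumina sequencing.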
On to “GATGATTGTTCTCCCAGCTGATGAATTAGCTCGGTCGAGTAAACAAATTTTCCTAATCTTTCTGTTCAAGCGCCATCTAC”, for which the binding signal is 0.829 RPM ratio (pull-down/input).
Under “GATGATTGTTCTCCCAGCTGATGAATTTATTTCCTCGAGTAAACAAATTTTCCTAATCTTTCTGTTCAAGCGCCATCTAC” stands 1.3 RPM ratio (pull-down/input).
Then “GATGATTGTTCTCCCAGCTGATGAATTTGAATTATCGAGTAAACAAATTTTCCTAATCTTTCTGTTCAAGCGCCATCTAC”, with 0.969 RPM ratio (pull-down/input).
Consider “GATGATTGTTCTCCCAGCTGATGAATTATTCCTATCGAGTAAACAAATTTTCCTAATCTTTCTGTTCAAGCGCCATCTAC”, for which the binding signal is 1.08 RPM ratio (pull-down/input).
Then “GATGATTGTTCTCCCAGCTGATGAATTGACGCTTTCGAGTAAACAAATTTTCCTAATCTTTCTGTTCAAGCGCCATCTAC”, with 1.33 RPM ratio (pull-down/input); and “GATGATTGTTCTCCCAGCTGATGAATTTCGGCTGTCGAGTAAACAAATTTTCCTAATCTTTCTGTTCAAGCGCCATCTAC”, with 0.82 RPM ratio (pull-down/input).
Then “GATGATTGTTCTCCCAGCTGATGAATTGGATGCGTCGAGTAAACAAATTTTCCTAATCTTTCTGTTCAAGCGCCATCTAC”, with 1.29 RPM ratio (pull-down/input); and “GATGATTGTTCTCCCAGCTGATGAATTCTGTAAATCGAGTAAACAAATTTTCCTAATCTTTCTGTTCAAGCGCCATCTAC”, with 1.18 RPM ratio (pull-down/input); and “GATGATTGTTCTCCCAGCTGATGAATTATTAATGTCGAGTAAACAAATTTTCCTAATCTTTCTGTTCAAGCGCCATCTAC”, with 1.35 RPM ratio (pull-down/input).
Then “GATGATTGTTCTCCCAGCTGATGAATTAATCGCGTCGAGTAAACAAATTTTCCTAATCTTTCTGTTCAAGCGCCATCTAC”, with 1.01 RPM ratio (pull-down/input); and “GATGATTGTTCTCCCAGCTGATGAATTTTGCTATTCGAGTAAACAAATTTTCCTAATCTTTCTGTTCAAGCGCCATCTAC”, with 1.32 RPM ratio (pull-down/input).
“GATGATTGTTCTCCCAGCTGATGAATTTTATGTTTCGAGTAAACAAATTTTCCTAATCTTTCTGTTCAAGCGCCATCTAC”: the binding signal is 1.19 RPM ratio (pull-down/input).
For the sequence “GATGATTGTTCTCCCAGCTGATGAATTCGCATAATCGAGTAAACAAATTTTCCTAATCTTTCTGTTCAAGCGCCATCTAC”, the binding signal is 1.22 RPM ratio (pull-down/input).
Then “GATGATTGTTCTCCCAGCTGATGAATTCGATCTATCGAGTAAACAAATTTTCCTAATCTTTCTGTTCAAGCGCCATCTAC”, with 0.885 RPM ratio (pull-down/input); and “GATGATTGTTCTCCCAGCTGATGAATTCATGTTTTCGAGTAAACAAATTTTCCTAATCTTTCTGTTCAAGCGCCATCTAC”, with 2.2 RPM ratio (pull-down/input).
Then “GATGATTGTTCTCCCAGCTGATGAATTTGTTGCATCGAGTAAACAAATTTTCCTAATCTTTCTGTTCAAGCGCCATCTAC”, with 1.84 RPM ratio (pull-down/input).
Under “GATGATTGTTCTCCCAGCTGATGAATTGCATTCTTCGAGTAAACAAATTTTCCTAATCTTTCTGTTCAAGCGCCATCTAC” stands 1.61 RPM ratio (pull-down/input); under “GATGATTGTTCTCCCAGCTGATGAATTACAGTTGTCGAGTAAACAAATTTTCCTAATCTTTCTGTTCAAGCGCCATCTAC”, 1.46 RPM ratio (pull-down/input).
In the case of “GATGATTGTTCTCCCAGCTGATGAATTATTTTTGTCGAGTAAACAAATTTTCCTAATCTTTCTGTTCAAGCGCCATCTAC”, the binding signal was 1.37 RPM ratio (pull-down/input).
Regarding “GATGATTGTTCTCCCAGCTGATGAATTAGACTTCTCGAGTAAACAAATTTTCCTAATCTTTCTGTTCAAGCGCCATCTAC”, the binding signal is 0.789 RPM ratio (pull-down/input).
On to “GATGATTGTTCTCCCAGCTGATGAATTGTGATTATCGAGTAAACAAATTTTCCTAATCTTTCTGTTCAAGCGCCATCTAC”, for which the binding signal was 1.74 RPM ratio (pull-down/input).
Under “GATGATTGTTCTCCCAGCTGATGAATTGGATGTATCGAGTAAACAAATTTTCCTAATCTTTCTGTTCAAGCGCCATCTAC” stands 1.1 RPM ratio (pull-down/input); under “GATGATTGTTCTCCCAGCTGATGAATTGTGTTGATCGAGTAAACAAATTTTCCTAATCTTTCTGTTCAAGCGCCATCTAC”, 2.46 RPM ratio (pull-down/input).
